# A selection: hits, their analogues and other compounds. The true share with any hit is near 2.8%.
# HTRA1 inh: HTRA1 (human) protease inhibition. hit rate 0.5% among 340,000. inhibition, % at 5.96 µM. recombinant HTRA1, FP-rhodamine activity-based probe, fluorescence polarization. Q92743; in the data active means inhibition above about 36%;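 further: 0% = enzyme with DMSO and 100% = wells lacking enzyme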
# PAFAH1B3 FP inh: inhibitors of human PAFAH1B3; inhibition, % at 3.39 µM; recombinant PAFAH1B3, FP-rhodamine probe, fluorescence polarization; Q15102; hit rate 0.28% among 340,000;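 active means inhibition above the screen-wide average of all tested compounds plus 3 SD, cut at about 25% in these data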;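 further: 0% = enzyme with DMSO only and 100% = wells lacking PAFAH1B3 protein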
# pPAFAH FP inh: inhibitors of human plasma PAF acetylhydrolase (pPAFAH); recombinant pPAFAH, FP-rhodamine probe fluorescence polarization; inhibition, % at 3.39 µM; hit rate 1.5% among 330,000; AID 463082;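 active means inhibition above the mean inhibition across the screen plus 3 SD, cut at about 25% in these data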;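 further: inhibitors block binding of the rhodamine activity-based probe so polarization drops; 0% = enzyme with DMSO and 100% = wells lacking pPAFAH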
# Target sequence (Q13093 whole entry, looked up): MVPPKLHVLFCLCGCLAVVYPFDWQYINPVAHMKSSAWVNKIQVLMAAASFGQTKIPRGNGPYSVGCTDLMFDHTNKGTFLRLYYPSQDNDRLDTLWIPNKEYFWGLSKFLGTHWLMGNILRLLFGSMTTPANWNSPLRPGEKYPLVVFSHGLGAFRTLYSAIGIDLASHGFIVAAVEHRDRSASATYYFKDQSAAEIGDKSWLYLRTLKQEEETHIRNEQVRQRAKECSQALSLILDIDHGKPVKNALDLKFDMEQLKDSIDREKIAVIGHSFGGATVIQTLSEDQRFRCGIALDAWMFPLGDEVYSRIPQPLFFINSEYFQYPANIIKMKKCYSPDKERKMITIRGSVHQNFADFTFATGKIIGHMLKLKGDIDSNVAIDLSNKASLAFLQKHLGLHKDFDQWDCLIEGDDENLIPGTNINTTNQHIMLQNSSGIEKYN
# PAFAH2 FP inh: inhibitors of human PAFAH2 | recombinant PAFAH2, FP-rhodamine activity probe, fluorescence polarization | AID 492956 | hit rate 0.99% among 340,000 | Q99487 | inhibition, % at 3.39 µM;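 active means inhibition above the mean over all tested compounds plus 3 SD, cut at about 30% in these data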;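 further: inhibitors block probe labeling of enzyme so polarization drops; 0% = enzyme with DMSO and 100% = wells lacking PAFAH2 protein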
# PAFAH1B2 inh: blocks human PAF acetylhydrolase 1b catalytic subunit 2; P68402; recombinant PAFAH1B2, FP-rhodamine activity probe, fluorescence polarization; inhibition, % at 3.39 µM; hit rate 1.2% among 340,000;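 active means inhibition above the mean of all tested compounds plus 3 SD, cut at about 24% in these data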;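 further: 0% = enzyme with DMSO and 100% = wells lacking PAFAH1B2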
# DAGLB inhibitor: diacylglycerol lipase beta (human) inhibition; HEK293T DAGLB membrane lysate, EnzChek fluorogenic substrate; inhibition, % at 5.17 µM; hit rate 0.059% among 340,000; in the data active means inhibition above about 34%;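 further: 0% = enzyme with vehicle and 100% = wells lacking enzyme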
# DAGLB inh conf: DAGLB (human) inhibition, confirmation screen; shares compounds with DAGLB inhibitor; HEK293T DAGLB membrane lysate, EnzChek fluorogenic substrate; inhibition, % at 5.17 µM; hit rate 73% among 190; AID 504445;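 active means mean inhibition over triplicate wells above a set limit taken from the primary lipase screen, cut at about 34% in these data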;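 further: 0% = DAGLB with DMSO and 100% = wells lacking DAGLB enzyme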
# Numbers without * were called inactive; / = no result given.
SMILES,HTRA1 inh,PAFAH1B3 FP inh,pPAFAH FP inh,PAFAH2 FP inh,PAFAH1B2 inh,DAGLB inhibitor,DAGLB inh conf
Cc1ccc(NS(=O)(=O)c2cc([N+](=O)[O-])ccc2NNC(=S)Nc2cccc(Cl)c2)c(C)c1,19,-12,22,10,41*,44*,74*
Cc1cc(N(CCO)CCO)ccc1N=Nc1cc(F)ccc1F,31,-6,19,7,2,43*,45*
Cc1ccc2cc(-c3noc(C4CCCO4)n3)c(=O)[nH]c2c1 (stereo not given),2,-1,-1,14,4,3,/
Cc1ccc(-n2[nH]c(C)c(/C=N/Nc3ccc([N+](=O)[O-])cc3[N+](=O)[O-])c2=O)cc1C,13,14,7,24,8,39*,48*
O=Nc1c(-c2c(O)[nH]c3cc(Br)ccc23)[nH]c2ccccc12,23,13,-19,-57,1,47*,59*
CCc1nnc(NS(=O)(=O)c2ccc(Nc3ccc([N+](=O)[O-])c4nonc34)cc2)s1,2,14,15,14,7,36*,32
Cc1ccc(NC2=C(Cl)C(=O)OC2OC(=O)c2ccccc2)c(C)c1 (stereo not given),-21,2,7,4,4,15,/
O=C(COC(=O)Cc1ccc(Cl)cc1Cl)Nc1ccc(OC(F)F)cc1,-9,9,12,-7,4,-13,/
CN(C)c1ccc(N=Nc2nc3ccccc3n2C)cc1,2,-24,-1,-24,-12,36*,59*
N#Cc1ccc(C(=O)OCC(=O)Nc2ccc(S(N)(=O)=O)cc2)cc1,10,10,1,1,5,1,/
CCSC1=NC(=O)/C(=C2/C=Cc3ccccc3N2CC)S1,4,4,-4,-10,3,37*,41*
O=C(CSc1ccccc1F)NCC(c1ccco1)N1CCCCC1 (stereo not given),-3,/,/,/,/,-3,/
COc1cc([C@H]2c3[nH]c4ccccc4c3C[C@H]3C(=O)N4[C@@H](c5cc(OC)c(OC)c(OC)c5)c5[nH]c6ccccc6c5C[C@H]4C(=O)N23)cc(OC)c1OC,-14,-21,-5,-29,-9,35*,43*
COc1ccc(/C=N/Nc2ccc(C(F)(F)F)cc2[N+](=O)[O-])cc1O,9,-3,9,7,-4,40*,64*
CSc1nc2nccc(-c3ccc(-c4ccccc4)cc3)n2n1,-11,3,4,3,0,-5,/
CC1=NN(c2ccccc2)C(=O)/C1=C\C=C1/N(C)c2ccccc2C1(C)C,11,3,9,-1,1,40*,61*
NC(=O)CC(NC(=O)c1ccc(Br)cc1)c1ccc(NCCc2ccc(F)cc2)c([N+](=O)[O-])c1 (stereo not given),-3,4,3,-2,8,39*,76*
Cc1cc(C)c(NC(=S)NCC2CCN(C(C)c3ccccc3)C2)c(C)c1 (stereo not given),-2,4,-2,5,4,1,/
CCc1ccc(-c2cc3c(=O)n(CC(=O)N4CCCCCC4)nc(C)n3n2)cc1,3,-1,5,0,4,-6,/
CC1=NN(c2ccc(Cl)cc2)C(=O)/C1=C\c1cccn1-c1ccc(S(N)(=O)=O)cc1,7,-3,8,2,0,36*,28
CC(=O)c1ccc(NC(=O)COC(=O)c2ccccc2N=Nc2ccc(N(C)C)cc2)cc1,31,7,17,-1,1,36*,28
Cc1ccc(CN2CCSc3sccc3C2=O)cc1,-11,2,3,4,0,-1,/
CCC1(c2ccccc2)NC(=O)N(CC(=O)NNC(=O)COc2ccc(Cl)cc2C)C1=O (stereo not given),-9,0,6,7,8,-1,/
Cc1ccc(C(=O)C(C)OC(=O)c2nc(Cl)ccc2Cl)cc1 (stereo not given),-7,3,4,1,-2,-4,/
N#C/C(=N\Nc1ccc([N+](=O)[O-])cc1)C(N)=S,-2,-3,11,-4,-6,38*,26
SMILES,HTRA1 inh,PAFAH1B3 FP inh,pPAFAH FP inh,PAFAH2 FP inh,PAFAH1B2 inh,DAGLB inhibitor,DAGLB inh conf
COc1cc(C(=O)Nc2cc(C(F)(F)F)ccc2N2CCOCC2)ccc1OCC(=O)N1CCOCC1,0,-3,8,2,0,-2,/
CCCCc1ccc(C2C3=C(CC(C)(C)CC3=O)NC3=C2C(=O)c2ccccc23)cc1 (stereo not given),11,16,27*,-7,-5,46*,33
Cc1[nH]nc2c1C(c1ccsc1)C(C#N)=C(N)O2 (stereo not given),1,9,2,-4,11,3,/
COc1ccccc1C(=O)OCC(=O)NC(=O)NC1CCCCC1,8,0,/,14,3,-2,/
O=C1/C(=C/c2ccc(O)c(O)c2)SC(=S)N1Nc1ccccc1,-38,-37,/,-2,-60,40*,30
CC/C(=N\Nc1ccc([N+](=O)[O-])cc1[N+](=O)[O-])c1ccc(O)cc1,19,8,2,-4,-1,39*,38*
Cn1ncn2c(=O)c3c(nc12)-c1ccccc1CC31CCCC1,-4,3,5,-8,6,-6,/
COc1cc(/C=C2\SC(=S)N(Nc3ccccc3)C2=O)ccc1O,-185,-143,-72,-167,-81,5,/
O=C(NN1C(=O)/C(=C/c2ccc(O)c(O)c2)SC1=S)c1ccccc1,-56,-39,-6,-48,-23,39*,32
CN1CCc2cc(O)c(O)cc2C(c2ccccc2)C1 (stereo not given),4,8,3,0,4,2,/
Cn1cc(C(CO)Cc2ccccc2)c2ccccc21 (stereo not given),-3,-3,0,9,8,-2,/
c1ccc(-[n+]2nc(Nc3cccc4ccccc34)sc2-c2c3ccccc3cc3ccccc23)cc1,18,10,9,-6,3,43*,41*
O=S(=O)(c1cccc(F)c1)N1CCc2sccc2C1c1ccc(OC(F)(F)F)cc1 (stereo not given),/,/,4,/,/,/,/
O=C1C(=C(c2ccccc2)c2ccccc2)Nc2ccccc21,13,-4,9,4,-1,40*,38*
CC(=O)Oc1cc2c3c(c1)/C(=C1/SC(=S)NC1=O)C(=O)N3C(C)(C)C=C2C,29,16,30*,37*,48*,50*,59*
Cn1cc(/C=C2\SC(=O)NC2=S)c2ccccc21,16,9,18,18,11,37*,54*
C/C(C/C(C)=C1/SC(=S)NC1=O)=C1\SC(=S)NC1=O,-11,15,/,12,6,47*,35*
NC(=S)N/N=C/c1ccc(C23CC4CC(CC(C4)C2)C3)cc1,/,/,8,/,/,/,/
